Holding throughout (settings): mRNA level, 48 h; actives raise or lower the signal
Read-out in assay [1]: Intercellular Adhesion Molecule 1 (ICAM1), ICAM1 (gene 3383)
Nature of the assay: LTEA_HepaRG_ICAM1: Life Technologies and Expression Analysis (LTEA) Assay for Intercellular Adhesion Molecule 1 (ICAM1) using HepaRG (AID 2283507). The procedure, abridged: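 Differentiated human HepaRG cells in serum-free induction medium exposed 48 h in duplicate to 8 half-log concentrations (top 100 uM, 0.5% DMSO). ICAM1 mRNA quantified by TaqMan qRT-PCR, normalized to ACTB, GAPDH and POLR2A; bidirectional fitting versus DMSO.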

Read-out in assay [2]: Insulin-like growth factor-binding protein 1 (IGFBP1), IGFBP1 (gene 3484)
Put plainly: LTEA_HepaRG_IGFBP1: Life Technologies and Expression Analysis (LTEA) Assay for Insulin-like growth factor-binding protein 1 (IGFBP1) using HepaRG (AID 2283508). In a few lines: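 HepaRG cells, plated 48 h then switched to serum-free induction medium, exposed in duplicate for 48 h to 8-point half-log series from 100 uM in 0.5% DMSO. mRNA measured by qRT-PCR, normalized to ACTB/GAPDH/POLR2A; bidirectional fit versus DMSO.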

Read-out in assay [3]: Interleukin 6 (IL6), IL6 (gene 3569)
Nature of the assay: LTEA_HepaRG_IL6: Life Technologies and Expression Analysis (LTEA) Assay for Interleukin 6 (IL6) using HepaRG (AID 2283509). The procedure, abridged: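 HepaRG cells exposed in duplicate for 48 h to eight half-log concentrations, top 100 uM, in 0.5% DMSO serum-free induction medium. mRNA measured by qRT-PCR, normalized to ACTB, GAPDH and POLR2A. Bidirectional fit versus DMSO.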

Read-out in assay [4]: Interleukin 6 Receptor (IL6R), IL6R (gene 3570)
Put plainly: LTEA_HepaRG_IL6R: Life Technologies and Expression Analysis (LTEA) Assay for Interleukin 6 Receptor (IL6R) using HepaRG (AID 2283510).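 For AC50: TaqMan qRT-PCR signal normalized to ACTB GAPDH and POLR2A housekeeping genes.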 In a few lines: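 Differentiated HepaRG cells, plated 48 h, then exposed in duplicate for 48 h in serum-free induction medium to 8 half-log concentrations (top 100 uM, 0.5% DMSO). IL6R mRNA measured by TaqMan qRT-PCR, normalized to ACTB/GAPDH/POLR2A; bidirectional fit vs DMSO.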

Read-out in assay [5]: Potassium channel subfamily K member 1 (KCNK1), KCNK1 (gene 3775)
Nature of the assay: LTEA_HepaRG_KCNK1: Life Technologies and Expression Analysis (LTEA) Assay for Potassium channel subfamily K member 1 (KCNK1) using HepaRG (AID 2283511). The procedure, abridged:
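Differentiated HepaRG cells, 48 h exposure in serum-free induction medium with 0.5% DMSO; 8 concentrations, half-log from 100 uM, duplicate. KCNK1 mRNA by qRT-PCR, normalized to ACTB, GAPDH, POLR2A; bidirectional fit vs DMSO.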

Read-out in assay [6]: JUN Transcription Factor, JUN (gene 3725)
Put plainly: LTEA_HepaRG_JUN: Life Technologies and Expression Analysis (LTEA) Assay for JUN Transcription Factor using HepaRG (AID 2283513). The procedure, abridged:
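HepaRG cells, 48 h post-plating, exposed 48 h in serum-free induction medium to 8-point half-log series (top 100 uM, 0.5% DMSO), duplicate; mRNA by qRT-PCR (TaqMan, Fluidigm), normalized to ACTB/GAPDH/POLR2A; bidirectional fit vs DMSO.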

Read-out in assay [7]: Lipase C (LIPC), LIPC (gene 3990)
Nature of the assay: LTEA_HepaRG_LIPC: Life Technologies and Expression Analysis (LTEA) Assay for Lipase C (LIPC) using HepaRG (AID 2283514). The procedure, abridged: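 HepaRG cells, 48 h after plating, treated in duplicate for 48 h in serum-free induction medium over 8 half-log concentrations from 100 uM, 0.5% DMSO. LIPC mRNA by TaqMan qRT-PCR normalized to ACTB/GAPDH/POLR2A; bidirectional fit versus DMSO.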

Read-out in assay [8]: Lipoprotein lipase (LPL), LPL (gene 4023)
Put plainly: LTEA_HepaRG_LPL: Life Technologies and Expression Analysis (LTEA) Assay for Lipoprotein lipase (LPL) using HepaRG (AID 2283515). The procedure, abridged:
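Differentiated HepaRG cells, plated 48 h, then exposed 48 h in serum-free induction medium to 8 concentrations (top 100 uM, half-log steps) in 0.5% DMSO, duplicate. LPL mRNA measured by qRT-PCR, normalized to ACTB, GAPDH and POLR2A.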

Read-out in assay [9]: matrix metalloproteinase-10 (MMP10), MMP10 (gene 4319)
Put plainly: LTEA_HepaRG_MMP10: Life Technologies and Expression Analysis (LTEA) Assay for matrix metalloproteinase-10 (MMP10) using HepaRG (AID 2283517). The procedure, abridged: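 Differentiated HepaRG cells in serum-free induction medium exposed 48 h in duplicate to 8-point half-log series up to 100 uM in 0.5% DMSO. mRNA quantified by qRT-PCR, normalised to ACTB, GAPDH, POLR2A; bidirectional fit versus DMSO.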

Read-out in the next assay: MYC, MYC (gene 4609)
Nature of the assay: LTEA_HepaRG_MYC: Life Technologies and Expression Analysis (LTEA) Assay for MYC using HepaRG (AID 2283518). In a few lines: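 Differentiated HepaRG cells exposed 48 h in serum-free induction medium to 8 concentrations (top 100 uM, half-log steps; 0.5% DMSO), duplicate. MYC mRNA measured by Fluidigm qRT-PCR, normalized to ACTB, GAPDH, POLR2A; bidirectional fit versus DMSO.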

Read-out in assay [10]: Paternally Expressed 10 (PEG10), PEG10 (gene 23089)
Put plainly: LTEA_HepaRG_PEG10: Life Technologies and Expression Analysis (LTEA) Assay for Paternally Expressed 10 (PEG10) using HepaRG (AID 2283520). In a few lines:
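Differentiated HepaRG cells exposed 48 h in serum-free induction medium to eight half-log concentrations topping at 100 uM, 0.5% DMSO, in duplicate. PEG10 mRNA quantified by TaqMan qRT-PCR, normalized to ACTB, GAPDH and POLR2A; bidirectional fit versus DMSO.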

Read-out in assay [11]: Nuclear factor NF-kappa-B p105 subunit (Homo sapiens) (UniProt P19838)
Put plainly: LTEA_HepaRG_NFKB1: Life Technologies and Expression Analysis (LTEA) Assay for Nuclear Factor Kappa B Subunit 1 (NFKB1) using HepaRG (AID 2283521).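 Note: TaqMan qRT-PCR transcript normalised to ACTB GAPDH and POLR2A housekeeping genes.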 In a few lines: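 NFKB1 transcript was measured by TaqMan qRT-PCR on Fluidigm arrays, normalised to three housekeeping genes and fitted in both directions against 0.5% DMSO. HepaRG cells were dosed in duplicate for 48 h in serum-free induction medium, eight half-log steps from 100 uM.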

Read-out in assay [12]: Protein phosphatase 2A (PPP2R4), PTPA (gene 5524)
Put plainly: LTEA_HepaRG_PPP2R4: Life Technologies and Expression Analysis (LTEA) Assay for Protein phosphatase 2A (PPP2R4) using HepaRG (AID 2283522). The procedure, abridged:
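Differentiated human HepaRG cells in serum-free induction medium were exposed 48 h to 8 concentrations (top 100 µM, half-log steps, duplicate) in 0.5% DMSO. PPP2R4 mRNA was measured by TaqMan qRT-PCR, normalised to ACTB, GAPDH and POLR2A, and fitted bidirectionally versus DMSO.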

Read-out in assay [13]: Phosphatase and tensin (PTEN), PTEN (gene 5728)
Put plainly: LTEA_HepaRG_PTEN: Life Technologies and Expression Analysis (LTEA) Assay for Phosphatase and tensin (PTEN) using HepaRG (AID 2283523). The procedure, abridged: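 HepaRG cells, 48 h after plating, exposed in duplicate for 48 h in serum-free induction medium to 8 half-log concentrations up to 100 uM (0.5% DMSO). PTEN mRNA by qRT-PCR, normalized to ACTB, GAPDH, POLR2A; bidirectional fit versus DMSO.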

Read-out in assay [14]: solute carrier (SLC22A1), SLC22A1 (gene 6580)
Put plainly: LTEA_HepaRG_SLC22A1: Life Technologies and Expression Analysis (LTEA) Assay for solute carrier (SLC22A1) using HepaRG (AID 2283524). The procedure, abridged:
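Differentiated human HepaRG cells in serum-free induction medium, exposed 48 h in duplicate to 8-point half-log series from 100 µM top in 0.5% DMSO. SLC22A1 mRNA by TaqMan qRT-PCR normalized to ACTB, GAPDH, POLR2A; bidirectional fit versus DMSO.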

Read-out in assay [15]: Pyruvate Dehydrogenase Kinase 4 (PDK4), PDK4 (gene 5166)
Nature of the assay: LTEA_HepaRG_PDK4: Life Technologies and Expression Analysis (LTEA) Assay for Pyruvate Dehydrogenase Kinase 4 (PDK4) using HepaRG (AID 2283525). In a few lines:
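HepaRG cells plated 48 h, then switched to serum-free induction medium and exposed in duplicate for 48 h to 8 half-log concentrations from 100 uM in 0.5% DMSO. PDK4 mRNA measured by qRT-PCR, normalized to ACTB, GAPDH and POLR2A; bidirectional fit versus DMSO.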

Read-out in assay [16]: matrix metalloproteinase-3 (MMP3), MMP3 (gene 4314)
Nature of the assay: LTEA_HepaRG_MMP3: Life Technologies and Expression Analysis (LTEA) Assay for matrix metalloproteinase-3 (MMP3) using HepaRG (AID 2283519). In a few lines:
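HepaRG cells (~100,000/well) in serum-free induction medium were dosed in duplicate for 48 h with an 8-point half-log series from 100 uM, 0.5% DMSO. MMP3 mRNA was quantified by Fluidigm TaqMan qRT-PCR, normalized to three housekeeping genes.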

Read-out in assay [17]: MicroRNA 122 (MIR122), gene 406906
Put plainly: LTEA_HepaRG_MIR122: Life Technologies and Expression Analysis (LTEA) Assay for MicroRNA 122 (MIR122) using HepaRG (AID 2283516). Note: the transcript read is the microRNA miR-122. In a few lines:
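Differentiated human HepaRG cells in serum-free induction medium exposed 48 h to 8 half-log concentrations from 100 uM in 0.5% DMSO, duplicate. MIR122 quantified by Fluidigm TaqMan qRT-PCR, normalised to ACTB, GAPDH, POLR2A; fold change fitted bidirectionally versus DMSO.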

From PubChem BioAssay (EPA / NIEHS) come the findings set out here.

The structures appear in SMILES notation. Activity calls are given as the source filed them. Rule for the calls: active = hit-call score of the fitted dose curve at least 0.9, where 1 is the maximum; inactive = score below 0.9.

The term AC50 denotes the midpoint of the concentration-response curve, whichever way the signal moves.

Sequence of Nuclear factor NF-kappa-B p105 subunit (Homo sapiens) (P19838 whole entry, looked up): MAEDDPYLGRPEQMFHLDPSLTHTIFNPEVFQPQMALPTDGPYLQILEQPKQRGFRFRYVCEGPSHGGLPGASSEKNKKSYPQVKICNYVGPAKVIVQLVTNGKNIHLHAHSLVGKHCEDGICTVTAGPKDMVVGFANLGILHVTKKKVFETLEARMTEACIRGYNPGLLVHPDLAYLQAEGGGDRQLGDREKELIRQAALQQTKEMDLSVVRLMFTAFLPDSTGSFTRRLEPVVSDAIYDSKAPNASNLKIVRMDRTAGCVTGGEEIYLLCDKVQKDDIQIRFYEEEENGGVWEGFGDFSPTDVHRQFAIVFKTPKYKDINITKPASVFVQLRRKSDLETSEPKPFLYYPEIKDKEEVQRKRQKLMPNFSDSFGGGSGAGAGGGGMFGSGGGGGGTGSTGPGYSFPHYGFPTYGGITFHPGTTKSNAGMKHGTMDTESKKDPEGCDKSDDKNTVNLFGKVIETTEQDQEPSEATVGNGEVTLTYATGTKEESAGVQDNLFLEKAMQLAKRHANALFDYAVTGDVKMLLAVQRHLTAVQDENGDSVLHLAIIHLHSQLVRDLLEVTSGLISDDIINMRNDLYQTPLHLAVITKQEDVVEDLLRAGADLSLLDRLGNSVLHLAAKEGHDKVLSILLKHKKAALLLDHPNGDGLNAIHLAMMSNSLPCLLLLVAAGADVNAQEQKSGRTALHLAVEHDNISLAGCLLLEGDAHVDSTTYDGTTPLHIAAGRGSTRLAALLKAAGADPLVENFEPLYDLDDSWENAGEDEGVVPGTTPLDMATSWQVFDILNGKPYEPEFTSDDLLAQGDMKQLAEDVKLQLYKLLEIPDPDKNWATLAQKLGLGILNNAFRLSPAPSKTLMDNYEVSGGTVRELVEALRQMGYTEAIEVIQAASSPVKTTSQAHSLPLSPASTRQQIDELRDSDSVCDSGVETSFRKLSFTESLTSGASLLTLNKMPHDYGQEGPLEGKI

Take `CC[C@H](NC(=O)c1cc(F)ccc1NS(=O)(=O)c1cccc2cccnc12)c1ccccc1`: the compound was classed as inactive in [1], in assay [2], in assay [3], in assay [5], in assay [6] and in assay [8]. Further, the outcome in [9] is “inactive”; with MYC, MYC (gene 4609), “inactive”; in assay [11] it was “inactive”; in [12], “inactive”; in assay [13], “inactive”; in [15], “inactive”. Moreover, the AC50 in assay [4] was 38.6 µM (active); in assay [7], 20.1 µM (active); in [10] it was 19.1 µM (active); in assay [14] it was 50.8 µM (active).

As for `O=c1[nH]sc2ccccc12`, the outcome in [1], in assay [2], in [3], in assay [4], in [5] and in [6] was inactive. Also, the result in assay [7], in assay [8], in assay [9], in assay [16], in assay [10] and in assay [11] was inactive. The compound was called inactive in [12], in assay [13], in [14] and in [15].

Regarding `O=C1c2ccccc2C(=O)N1CCc1noc(-c2ccc(CN3CCCCCC3)s2)n1`, the outcome in [1], in assay [2], in assay [3], in assay [4], in assay [5] and in assay [6] was inactive. Further, the outcome in assay [7] is “inactive”; in [17], “inactive”; in assay [9], “inactive”; with MYC, MYC (gene 4609), “inactive”; in assay [16], “inactive”; in assay [11], “inactive”. In addition, the compound was classed as inactive in assay [12], in assay [13], in assay [14] and in assay [15]. In addition, the AC50 was 20.7 µM (active) in assay [8] and 42.2 µM (active) in assay [10].
